Screening results from PubChem BioAssay.
HTR5A ag ctr – HTR5A agonism, opioid heterodimer counter-screen | P47898 | AID 504692 | activation, % at 9.3 µM | 0.61% of 340,000 active | HTR5A agonist assay, luminescence, cell-based; in the data active means activation mostly above about 9.5%, no sharp cut-off; inactive means mostly below about 7.6%
HTR5A inv ctr – counter-screen for OPRM1-OPRD1 inverse agonists: human HTR5A inverse agonism; P47898; HTR5A cell line, luminescence; inhibition, % at 9.3 µM; 0.083% of 340,000 active; in the data active means inhibition mostly above about 23%, no sharp cut-off; inactive means mostly below about 18%
OPRM1-OPRD1 inv – inverse agonists of human mu-delta opioid receptor heterodimerization. P35372+P41143. cell-based MOR-DOR heterodimer luminescence, inverse agonism. inhibition, % at 9.3 µM. 0.21% of 340,000 active. AID 504357; in the data active means inhibition above about 22%, passing the limit was not always enough
Target sequence (P35372 whole entry, looked up): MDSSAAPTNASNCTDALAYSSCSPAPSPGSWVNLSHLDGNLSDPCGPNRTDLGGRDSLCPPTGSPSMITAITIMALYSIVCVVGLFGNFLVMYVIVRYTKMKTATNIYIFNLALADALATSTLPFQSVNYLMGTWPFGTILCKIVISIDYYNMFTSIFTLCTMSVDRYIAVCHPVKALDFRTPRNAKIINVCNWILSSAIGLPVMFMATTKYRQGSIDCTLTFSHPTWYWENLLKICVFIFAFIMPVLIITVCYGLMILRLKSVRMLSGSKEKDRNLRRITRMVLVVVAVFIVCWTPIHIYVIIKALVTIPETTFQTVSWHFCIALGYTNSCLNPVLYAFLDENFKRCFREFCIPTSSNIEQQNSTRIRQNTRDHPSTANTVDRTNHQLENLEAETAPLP
Target sequence (P41143 whole entry, looked up): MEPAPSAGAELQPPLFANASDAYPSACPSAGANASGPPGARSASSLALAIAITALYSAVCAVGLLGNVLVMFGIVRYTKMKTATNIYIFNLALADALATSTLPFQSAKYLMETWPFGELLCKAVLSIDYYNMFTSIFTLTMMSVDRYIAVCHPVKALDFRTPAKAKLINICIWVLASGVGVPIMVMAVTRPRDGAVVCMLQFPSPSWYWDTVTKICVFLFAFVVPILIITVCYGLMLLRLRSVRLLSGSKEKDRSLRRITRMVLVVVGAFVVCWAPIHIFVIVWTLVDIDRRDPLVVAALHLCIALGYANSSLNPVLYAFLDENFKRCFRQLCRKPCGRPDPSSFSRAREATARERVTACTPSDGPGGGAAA
OPRM1-OPRD1 ag – OPRM1-OPRD1 heterodimerization agonism; P35372+P41143; cells, luminescence; activation, % at 9.3 µM; 0.3% of 340,000 active; AID 504326; in the data active means activation above about 18%
Of the large screens only hits and unclear results are named; the others gave an inactive call. This is a sample that favours compounds with a hit; in the whole collection about 1.1% have one here.

CCOC(=O)/C(=C\c1cccnc1)C(=O)c1cc(C(C)=O)c(Nc2ccccc2)s1	OPRM1-OPRD1 inv 33
Cc1ccc(S(=O)(=O)N(C)C)cc1NC(=O)COC(=O)/C=C/c1cnc2ccccc2n1	HTR5A ag ctr 14
COc1ccc(C(C(=O)NC2CCCCC2)N(C(=O)CCl)c2ccc(C)cc2)cc1 (stereo unspecified)	HTR5A ag ctr 30.8, OPRM1-OPRD1 ag 23.8
CCCS(=O)(=O)N1CCCC(C(=O)NCCCN2CCN(c3ccc(F)cc3)CC2)C1 (stereo unspecified)	HTR5A ag ctr 11
CN(C)S(=O)(=O)c1ccc(NC(=O)CCNC(=O)c2ccc([N+](=O)[O-])cc2)cc1	none
CC(C)n1nc(C(=O)OCC(=O)c2c[nH]c3ccccc23)c2ccccc2c1=O	HTR5A ag ctr 10
O=C(Nc1c(C(=O)O)[nH]c2ccc(F)cc12)c1cccc(C(F)(F)F)c1	HTR5A ag ctr 12
O=C(NCC1COc2ccccc2O1)c1ccc(Cl)c(S(=O)(=O)N2CCCC2)c1 (stereo unspecified)	none
CC(=O)Nc1ccc(C=CC=Cc2cccc([N+](=O)[O-])c2)cc1	none
CCC(C)Sc1cc(-c2nc3ccc(C)cn3c2NCc2ccccc2)ccc1OC (stereo unspecified)	HTR5A ag ctr 16, OPRM1-OPRD1 ag 21
N#CC(C#N)=C1C=CC=CN1/C(=C\c1ccco1)C(=O)c1ccccc1	OPRM1-OPRD1 inv 36
COc1ccc(-n2c(CN3CCN(c4ccccc4OC)CC3)nc3ccc([N+](=O)[O-])cc3c2=O)c(OC)c1	HTR5A ag ctr 9.9
CCn1c(=O)cc(OCC(=O)Nc2cc(C)ccn2)c2ccccc21	none
N#CC(C#N)=C1C=CC=CN1/C(=C\c1ccco1)C(=O)c1ccc(Br)cc1	OPRM1-OPRD1 inv 29
COc1ccc(CNc2ncnc3sccc23)cc1OC	none
O=C(Nc1cccc(S(=O)(=O)N2CCCCC2)c1)C1CCCN1S(=O)(=O)c1ccccc1F (stereo unspecified)	none
Cc1cccc(C)c1OCc1cc(C(=O)N(Cc2c(C)nn(C)c2C)C2CC2)no1	HTR5A ag ctr 11
CC(C)NCC(O)COc1ccc(Br)cc1 (stereo unspecified)	HTR5A ag ctr 12
Cc1ccccc1C(=O)O/N=C(\N)c1ccc([N+](=O)[O-])cc1	HTR5A ag ctr 9.3
CC(=O)N(Cc1cc2ccccc2[nH]c1=O)c1ccc(C)cc1	HTR5A ag ctr 9.7
COC(=O)C1CCN(C(=O)C2CCN(C(=O)[C@@H](NS(=O)(=O)c3ccc(C)cc3)C(C)C)CC2)CC1	none
O=S(=O)(c1ccc2nc(-c3ccccc3)[nH]c2c1)N1CCN(c2ccc(Cl)cc2)CC1	HTR5A ag ctr 10.4
CCOC(=O)c1c(-c2ccc(-c3ccccc3)cc2)csc1NC(=O)CCN1CCOCC1	HTR5A ag ctr 11
COc1cc(/C=N\NC(=O)c2ccc(-c3ccccc3)cc2)ccc1OCC(N)=O	HTR5A ag ctr 11, OPRM1-OPRD1 ag 20
CN(C)C(CNC(=O)c1cc(S(=O)(=O)N(C)c2ccccc2)ccc1Cl)c1ccccc1 (stereo unspecified)	none
O=C1C[C@@H]2c3c(cccc3CN1Cc1ccccc1F)C[C@@H](O)[C@H]2O	none
COc1ccc(C2=NN(C(=O)c3ccccc3)C(c3ccc(OC)c(OC)c3)C2)c(OC(C)=O)c1 (stereo unspecified)	none
O=[N+]([O-])c1ccc(OC(F)F)c(/C=N/n2cnnc2)c1	none
O=C(Nc1ccc2ccccc2c1)NC1CCS(=O)(=O)C1 (stereo unspecified)	none
CCOc1ccc(NC(=S)N2CCCN(Cc3cccc(Cl)c3)C2)cc1	none
CCCOc1ccccc1-c1nc2c([nH]1)c(=O)[nH]c(=O)n2C	HTR5A ag ctr 13
CC(C)CN(C(=O)COC(=O)c1cc2ccccc2cc1O)c1c(N)n(Cc2ccccc2)c(=O)[nH]c1=O	none
COc1ccc(CC(=O)Nc2c3c(nn2C(C)(C)C)CS(=O)(=O)C3)cc1	none
COc1cc2c(cc1NC(=O)C(C)OC(=O)c1ccc(S(=O)(=O)Nc3ccccc3Cl)cc1)oc1ccccc12 (stereo unspecified)	HTR5A ag ctr 13
Cc1ccc(S(=O)(=O)Nc2nc(C)c(C(=O)N/N=C/c3ccccc3)s2)cc1	HTR5A ag ctr 13.1
CS(=O)(=O)c1ccc(C(=O)Nc2nc(-c3ccco3)c(-c3ccco3)s2)cc1	HTR5A ag ctr 45
O=C1/C(=C/c2cccc(O)c2)SC(=S)N1CC1CCCO1 (stereo unspecified)	none
CN1C[C@@H]2[C@@H]3C(=O)N(Cc4ccccc4)C(=O)[C@@H]3[C@](C)(C1=O)N2C(=O)c1ccccc1	none
Cc1cc(C)c(S(=O)(=O)NCCOc2ccccc2)c(C)c1-n1cnnn1	none
CCN1CCN(C(=O)C(C)Oc2ccc(S(=O)(=O)N3CCCC3)cc2C(N)=O)CC1 (stereo unspecified)	none
Cc1ccc(Cl)cc1NC(=O)c1cnn2c1NC(c1ccco1)CC2C(F)(F)F (stereo unspecified)	none
CCOc1cc(C(=O)O/N=C(\N)c2ccc([N+](=O)[O-])cc2)cc(OCC)c1OCC	HTR5A ag ctr 13
CSc1ccc(-c2nc(O)c3cnccn23)cc1	none
CCn1cc(Cl)c(C(=O)N2N=C(c3ccc4ccccc4c3)CC2c2ccccc2O)n1 (stereo unspecified)	HTR5A ag ctr 12
O=C1C(Nc2ccccc2)=CC(c2ccc(O)cc2)N1c1ccccc1 (stereo unspecified)	HTR5A ag ctr 12.5
Oc1c(Cl)cc(Cl)c2cccnc12	none
Cc1c(Cl)cccc1NC(=O)c1cccc(NC(=O)CCC(=O)O)c1	HTR5A ag ctr 12
COc1ccc(S(=O)(=O)NCc2ccc(C(=O)NCCCN3CC(C)CC(C)C3)cc2)cc1 (stereo unspecified)	none
Cn1c(=O)[nH]c(=O)c2[nH]c(CO)nc21	none
O=C(Nc1ccc2oc(=O)ccc2c1)c1ccc(-c2ccccc2[N+](=O)[O-])o1	HTR5A ag ctr 14, OPRM1-OPRD1 ag 27
CCOC(=O)C1CCN(CCCSc2ccc(C)cc2)CC1	none
CCS(=O)(=O)N1Cc2ccccc2CC1C(=O)Nc1cccc(OC)c1 (stereo unspecified)	none
COc1ccc(CN(CCC(c2ccccc2)c2ccc(OC(C)C)cc2)C(=O)CCl)cc1OC (stereo unspecified)	HTR5A ag ctr 52.1, OPRM1-OPRD1 ag 82.1
O=C(NNC(=S)Nc1ccccc1)Nc1ccccc1	HTR5A inv ctr 23, OPRM1-OPRD1 inv 35
O=C(Nc1ccccn1)c1ccc2ccccc2n1	HTR5A ag ctr 8.9
Cc1cccc(C)c1NC(=S)N1CCCN(Cc2ccc(F)cc2)C1	none
CCCNCC1C(Oc2ccc(Cl)cc2Cl)C(=O)N1c1cccc(C)c1C (stereo unspecified)	none
CCCn1cc(CN2CCC(n3nccc3NC(=O)c3ccc4c(c3)OCO4)CC2)c(C)n1	none
CC(=O)Nc1nc(-c2cccs2)cs1	none
N/C(=N\OC(=O)/C=C/c1ccc(Br)cc1)c1ccccn1	HTR5A ag ctr 10
COc1ccc(S(=O)(=O)NC2CC2)cc1Br	none
CC(=O)OCCNc1cc(Sc2nc3ccccc3[nH]2)c2nonc2c1[N+](=O)[O-]	OPRM1-OPRD1 inv 35.1
Cn1c(N)c(C(=O)CSc2nnc(C3CC3)n2Cc2ccccc2)c(=O)[nH]c1=O	none
O=C(Nc1ccccc1F)c1ccc(CNS(=O)(=O)c2cccc(C(F)(F)F)c2)cc1	HTR5A ag ctr 12
CC1Oc2ccccc2N(CC(=O)Nc2ccc(F)cc2)C1=O (stereo unspecified)	HTR5A ag ctr 11
O=[N+]([O-])c1ccc(OCn2cncn2)cc1	none
Cc1cc(=O)[nH]c(SCC(=O)Nc2ccc(Br)cn2)n1	HTR5A ag ctr 13
O=C(NCc1ccccc1)C1CCN(S(=O)(=O)c2cc([N+](=O)[O-])ccc2Cl)CC1	none
COc1cc(OC)cc(C(=O)N[C@H](C(=O)NCc2ccco2)C(C)C)c1	none
